These results are taken from publication PMC7819943, “Rice protein-binding microarrays: a tool to detect cis-acting elements near promoter regions in rice”.

Over roughly 35,000 sequences, “fluorescence intensity (a.u.)” has its median near 10,000; the highest 2% begin near 52,000. This is one part of a sample in which the highest values are shown more often than they occur.

This assay has as its target T1, OsWOX13 (Oryza sativa, UniProt Q5QMM3 1-267).
T1 sequence: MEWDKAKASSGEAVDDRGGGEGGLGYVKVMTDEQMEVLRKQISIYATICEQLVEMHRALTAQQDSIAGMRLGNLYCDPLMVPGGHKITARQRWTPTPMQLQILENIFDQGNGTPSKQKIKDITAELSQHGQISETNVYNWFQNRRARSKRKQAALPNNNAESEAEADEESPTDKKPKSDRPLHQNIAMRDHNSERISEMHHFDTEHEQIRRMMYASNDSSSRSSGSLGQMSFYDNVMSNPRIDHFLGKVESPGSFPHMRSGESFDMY
The experiment in a line: protein-binding microarray (RPBM); PBS, 2% BSA, 51.3 ng/ul salmon testes DNA, 50 uM zinc acetate, 200 nM TF, 25 C, 1 h; high values mean tight binding. The conditions noted are these: protein: recombinant; tags: N-terminal polyhistidine and DsRed monomer fusion (pET32a); label: CyDye5-dUTP incorporated in the synthesized complementary strand; 3' TTTTT single-stranded linker to array surface; dsDNA, one strand shown. The method in brief:
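A custom Agilent array was converted to double-stranded form by primer extension with Cy5-dUTP and blocked with 2% BSA. Protein at 200 nM in PBS with 2% BSA, salmon testes DNA and 50 µM zinc acetate was applied for 1 h at 25 °C, followed by washing. The proteins were polyhistidine–DsRed N-terminal fusions of transcription factors, expressed in E. coli BL21-CodonPlus and Ni–NTA-purified. The binding signal is per-feature fluorescence intensity (arbitrary units) from an Axon 4000B scanner.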
Turning to “AACCAGATTCACCGTGATTAGTTTCACCCTAGTCTAGTCTCGGAGTCACCTAGTGCAG”, the binding signal is 10800 fluorescence intensity (a.u.).
The same measure for “ATGATCAATCAGTAGATTATGCCCTGGTTATTCTTTATAACGGAGTCACCTAGTGCAG”: 25400 fluorescence intensity (a.u.); for “GCCTAATTAGTCCATGATTAGCTATAAGTGCTACAATAACCGGAGTCACCTAGTGCAG”: 28100 fluorescence intensity (a.u.).
Take “CTTGTATGTTTGTGGATTGATATATTATATATTGATATATCGGAGTCACCTAGTGCAG”: the binding signal was 6720 fluorescence intensity (a.u.).
The same measure for “GGTTTAATTAATTAATCGCGCCAACCCAGATGCTAATCAGCGGAGTCACCTAGTGCAG”: 50200 fluorescence intensity (a.u.).
The result for “ATGTACTTAATTCAATTTGTCAAAAGAATTATGTATCCCTCGGAGTCACCTAGTGCAG” reads 3990 fluorescence intensity (a.u.).
With “TCTTCACATGAATGATGAAATTGCTAGTAGCATGTCTTCACGGAGTCACCTAGTGCAG”, the binding signal is 3410 fluorescence intensity (a.u.).
The result for “TTTGATCAAAATCAAAACGTCTTATAACCTGAAACGGAGGCGGAGTCACCTAGTGCAG” reads 4210 fluorescence intensity (a.u.); that for “AGACAATGATAGTGATAATTAACAAATTCAGTTTAAGATCCGGAGTCACCTAGTGCAG”, 19700 fluorescence intensity (a.u.).
The result for “TAGTGATTTGAAAATACGGGTGCAAACAATGGAGCAACAACGGAGTCACCTAGTGCAG” reads 3560 fluorescence intensity (a.u.).
“AGGCACTAAAATAATCTAATTGATTAACTAATCGGTCACCCGGAGTCACCTAGTGCAG”: the binding signal was 25300 fluorescence intensity (a.u.).
The result for “CTTATTAGCACATGATTAATTAATTATTAACTATTATAAACGGAGTCACCTAGTGCAG” reads 19500 fluorescence intensity (a.u.); that for “AATACTTGCAAATTAGCTAACTAGTTCTCCTAATTGAGCCCGGAGTCACCTAGTGCAG”, 9350 fluorescence intensity (a.u.); that for “AACTTATAAATTGATTTATAAGTCTAAATAAAGAGGCACCCGGAGTCACCTAGTGCAG”, 55800 fluorescence intensity (a.u.).
The same measure for “TTGATTGACTAAACTGTCACGTCAGCGTCATATTGACGAACGGAGTCACCTAGTGCAG”: 54900 fluorescence intensity (a.u.).
The result for “AAATTTATAATTTTACAATAAATTTGATATTAAATTTGTACGGAGTCACCTAGTGCAG” reads 12300 fluorescence intensity (a.u.).
For the sequence “TGCTAACTTGAGATGAATGTCGAACTCCTAATTGCAGCTCCGGAGTCACCTAGTGCAG”, the binding signal was 3470 fluorescence intensity (a.u.).
For “TAATATTATATTTAATTTGCATTATTTTAAATATAGTACCCGGAGTCACCTAGTGCAG”, the binding signal is 3730 fluorescence intensity (a.u.).
The result for “AGCAAAATTGATTGCTAATCTTCGGTGTCCAGCAGAGCCCCGGAGTCACCTAGTGCAG” reads 64900 fluorescence intensity (a.u.); that for “GAAATTAAACTAATATTTCGGCCCATCAAGGGCTCGCTTGCGGAGTCACCTAGTGCAG”, 8580 fluorescence intensity (a.u.).
The same measure for “TGCTAATTGGGGATTTTCACATTCATGCTGTGTTAGCAGGCGGAGTCACCTAGTGCAG”: 54700 fluorescence intensity (a.u.); for “AGTGATAAATTTGAGTGATTACTATATGACACCGTTGTGTCGGAGTCACCTAGTGCAG”: 55700 fluorescence intensity (a.u.).
The result for “GGTTAATTATGCGAAAGAGAATCTTAATCCCAGGGGCTTTCGGAGTCACCTAGTGCAG” reads 17600 fluorescence intensity (a.u.).
For “CTCTCTCTCTGATTAGTTAATTGAATACATTGTAAGGGCCCGGAGTCACCTAGTGCAG”, the binding signal is 41200 fluorescence intensity (a.u.).
The same measure for “ACTTACAAATTTTGTACTCAATTGAGATGTGCTTCGATTGCGGAGTCACCTAGTGCAG”: 5640 fluorescence intensity (a.u.); for “AATAATGAATTTAAAATAAAATAAAACTGCATGCAAGCGACGGAGTCACCTAGTGCAG”: 5650 fluorescence intensity (a.u.); for “ATAGATAGATTTCTCCATAAGTAATTACATTGTAGGTAGGCGGAGTCACCTAGTGCAG”: 28500 fluorescence intensity (a.u.).
Turning to “GCTTGATTGCCACACAAATTTTGACAATACGACCCTTTACCGGAGTCACCTAGTGCAG”, the binding signal was 42900 fluorescence intensity (a.u.).
The result for “ACTTGTGTGATGTTTGGATTGATGCCAAAACTTGCCAAATCGGAGTCACCTAGTGCAG” reads 3930 fluorescence intensity (a.u.); that for “GATAATTCTTATGTTACTGACTAATATGATAGTACTGAGTCGGAGTCACCTAGTGCAG”, 5770 fluorescence intensity (a.u.); that for “AGTAATTTTGGTACAATTAATAAATAAATCTGATACCTCACGGAGTCACCTAGTGCAG”, 21200 fluorescence intensity (a.u.).
Consider “AACATTGATTAATATTGGTCAAAATATTTTCAACTCTAAACGGAGTCACCTAGTGCAG”, for which the binding signal was 19200 fluorescence intensity (a.u.).
The same measure for “TACATACAAGTTACAGTGTAATTACACTACGATTGTACTACGGAGTCACCTAGTGCAG”: 3630 fluorescence intensity (a.u.); for “CCTGTTAAATTGATCTGCCCTGATTAATTGACCCACCGACCGGAGTCACCTAGTGCAG”: 38100 fluorescence intensity (a.u.); for “GTGATTGGGCTATTTGTAATGTTCAGATGGTGAACTGTGCCGGAGTCACCTAGTGCAG”: 27600 fluorescence intensity (a.u.).
The result for “TAGTGATTTTGTGAAATCTCAAAATATATTGATCCAGCTTCGGAGTCACCTAGTGCAG” reads 5030 fluorescence intensity (a.u.).
The same measure for “CTCAGCCTGATTAATCGGAGATAATGAGTCTACGAATTTGCGGAGTCACCTAGTGCAG”: 9790 fluorescence intensity (a.u.); for “GACAAGATCAGTCCTAATTATATATATGTTTTACCTTCTACGGAGTCACCTAGTGCAG”: 4490 fluorescence intensity (a.u.); for “CTGACAGGTATTATTGCTTGATATATTTTACTCACTTTACCGGAGTCACCTAGTGCAG”: 14800 fluorescence intensity (a.u.).
For the sequence “ATTATTATAAATTATTTCCTCCGTTTCACAATGTAAGTCACGGAGTCACCTAGTGCAG”, the binding signal is 5530 fluorescence intensity (a.u.).
The result for “CACTGATTTTGATAGTTGAGGGACCCGTTGTATTTGATTTCGGAGTCACCTAGTGCAG” reads 21500 fluorescence intensity (a.u.); that for “ATTAGGTGTTTCCAGTTAATTAAAGTCATGTAGTACGGATCGGAGTCACCTAGTGCAG”, 3680 fluorescence intensity (a.u.).
The same measure for “GATTTAAATTAGATGGAAGGTTGAGAATTAAGCTGATCCTCGGAGTCACCTAGTGCAG”: 13600 fluorescence intensity (a.u.).
The same measure for “ACCCTTGATTTACTTGATAATTTGTTATATGTCCCCATCCCGGAGTCACCTAGTGCAG”: 49800 fluorescence intensity (a.u.); for “TTGATCTGATTAATTAACTGATCAGACGGGTCGACGGGACCGGAGTCACCTAGTGCAG”: 55700 fluorescence intensity (a.u.); for “CGCTAAAATTAAAAGTTTGATTGAAATTAGAACGATGTAACGGAGTCACCTAGTGCAG”: 30300 fluorescence intensity (a.u.).
Regarding “ATTAAATCAATAATTAAATATATTTTCATAATAAATTTGTCGGAGTCACCTAGTGCAG”, the binding signal was 23400 fluorescence intensity (a.u.).
The result for “ATAACTAATAAATGATTGAATTAGATGAATAGGTAGTTTCCGGAGTCACCTAGTGCAG” reads 31000 fluorescence intensity (a.u.).
With “GAACTAATTGATACATTAGCCACTTGATGAGCTCCTCTCCCGGAGTCACCTAGTGCAG”, the binding signal was 58600 fluorescence intensity (a.u.).
As to “ATCTGGCAATAATTTACAATTAATTGATACCTTATTGCCTCGGAGTCACCTAGTGCAG”, the binding signal was 54800 fluorescence intensity (a.u.).
In the case of “AAGAGTTTAAATTTTAAAATGATTTTATAAGTGGTTAACCCGGAGTCACCTAGTGCAG”, the binding signal was 7500 fluorescence intensity (a.u.).
For the sequence “CATGACAGCGTGCTTGGATCAACCGCTTTTGTCTTCTCCACGGAGTCACCTAGTGCAG”, the binding signal was 3780 fluorescence intensity (a.u.).
On to “ATTGATAAGCCTAATTTAGACATCAAACCAAACCAGCCCTCGGAGTCACCTAGTGCAG”, for which the binding signal is 14300 fluorescence intensity (a.u.).
Take “TTGATCATGATGATATTTAATTTGTTTAGATCACACACTACGGAGTCACCTAGTGCAG”: the binding signal is 10200 fluorescence intensity (a.u.).
